Reference: PubChem BioAssay (NCATS)
Values joined by “and” are separate entries in the source; they are usually repeats but may differ in a detail not shown here. Equal values may be shown once. Results filed as inconclusive are left out. Where a call stands in place of a potency, no number is given. Where a structure was tested more than once in an assay, its records may differ in their call. Active and inactive are the calls of the source. Unless noted, the call rests on the fitted dose curve; in most records, active means well fitted curve in the direction sought with a large enough effect; inconclusive means small, poorly fitted or top-dose-only effect, or another doubt; inactive means no such curve, though single readings can be large; an effect the other way counts as inactive or inconclusive.

Key:
[1] = Cell Viability - HUV-EC-C (AID 542); conditions: HUV-EC-C endothelial cell viability, qHTS; series mostly up to 92.2 µM; further: nearly all actives have a fitted effect of over 35% in size
Method in brief: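 HUV-EC-C normal human vascular endothelial cells, 1000 cells/well, pre-incubated 5 hr at 37 °C, then exposed to compounds for 40 hr at 37 °C in complete medium. Viability measured as intracellular ATP by CellTiter-Glo luminescence; AC50 from Hill fits.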

[2] = Cellular Toxicity (caspase-3) NIH 3T3 (AID 666); conditions: NIH 3T3 caspase-3 activation, apoptosis/toxicity, 0% DMSO, 100% is 100 µM tamoxifen; series mostly up to 92.2 µM;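 further: caspase signal read after 16 h compound exposure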
Method in brief: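 Mouse NIH 3T3 fibroblasts (1000 cells/well) were treated with compound for 16 hr at 37°C in complete medium; caspase-3/7 activity was read by Caspase-Glo luminescence. Normalized to DMSO and 100 uM tamoxifen; AC50 from Hill fits.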

[3] = Cell Viability - LYMP2-026 (AID 989); conditions: LYMP2-026 lymphoblastoid cell viability, qHTS; series mostly up to 92.2 µM; further: nearly all actives have a fitted effect of over 50% in size; further: potency means the concentration at half of the fitted maximal effect
Method in brief: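 Human lymphoblastoid cells (2500/well) in complete medium were preincubated 5 hr at 37 C, then exposed to compounds for 24 hr at 37 C. Cellular ATP was read by CellTiter-Glo luminescence; AC50 from Hill-equation fits of concentration-response data.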

[4] = Cell Viability - LYMP1-002 - Assay at 24 hr (AID 993); conditions: LYMP1-002 lymphoblastoid cells viability; series mostly up to 92.2 µM
Method in brief: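 Human lymphoblastoid LYMP1-002 cells, 2500/well in complete medium, were treated with compounds for 24 h at 37 C; intracellular ATP was read by CellTiter-Glo luminescence. AC50 values came from Hill-equation fits of qHTS concentration-response data.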

[5] = molecular target: Glucocorticoid receptor (Homo sapiens) (UniProt P04150); test: qHTS assay for small molecule agonists of glucocorticoid receptor signaling (AID 588532; active means well fitted curve in the direction sought with a large enough effect in the signal ratio, with a control signal flat; the % refers to the signal ratio); conditions: HeLa MMTV-bla, beta-lactamase ratio, agonist, 18 h; stronger effect = higher value; percent of dexamethasone control, DMSO zero
Method in brief: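 Cells were plated and rested 3-5 h at 37 C, compounds were added in titration and incubated 18 h, then CCF4 substrate was loaded for 2 h at RT before reading blue/green fluorescence. EC50 came from Hill-equation fitting.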

[6] = molecular target: Glucocorticoid receptor (Homo sapiens) (UniProt P04150); test: qHTS assay for small molecule antagonists of glucocorticoid receptor signaling (AID 588533; active means well fitted inhibition curve with a large enough effect in the signal ratio, with a control signal flat, not every such curve was filed as active; the % refers to the signal ratio;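 further: cells stimulated with 2 nM dexamethasone as agonist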; further: potency means the concentration at half of the fitted maximal effect); conditions: HeLa MMTV-bla, GRE beta-lactamase ratio, antagonist mode, 18 h; series mostly up to 76.8 µM
Method in brief: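 Antagonist-mode qHTS: compound titrations added to GRE-bla HeLa cells, then dexamethasone 2 nM final; 18 h, 37 C. CCF4 FRET fluorescence normalized to dexamethasone and DMSO; IC50 from Hill fit.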

[7] = molecular target: Vitamin D3 receptor (Homo sapiens) (UniProt P11473); test: qHTS assay for small molecule agonists of vitamin D receptor signaling (AID 588543; calls by dose curve); conditions: HEK293T VDR-UAS-bla, beta-lactamase ratio, 16 h; series mostly up to 76.8 µM
Method in brief: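 Measured: β-lactamase reporter activity (CCF4, 405 nm excitation, 460/530 nm emission) in HEK293T VDR-UAS-bla cells after 16 h compound exposure at 37 °C. Normalization against 50 nM 1α,25-dihydroxyvitamin D3 and DMSO; Hill-fit EC50.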

[8] = molecular target: Voltage-gated inwardly rectifying potassium channel KCNH2 (Homo sapiens) (UniProt Q12809); test: qHTS Assay for Small Molecule Inhibitors of the Human hERG Channel Activity (AID 588834); conditions: U2OS BacMam hERG, FluxOR thallium flux fluorescence; series mostly up to 92.2 µM;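 further: lower thallium flux fluorescence means stronger hERG block; nearly all actives have a fitted effect of over 50% in size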; further: potency means the concentration at half of the fitted maximal effect
Method in brief: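 Blockade is seen as reduced FluxOR thallium-flux fluorescence in U2OS cells expressing hERG from a BacMam construct, in Opti-MEM with 2% FCS. Concentration-response data fitted to the Hill equation for AC50.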

[9] = qHTS assay for small molecule activators of the nuclear factor-kappa B (NF-kB) signaling pathway (AID 651749; active means well fitted activation curve with a large enough effect in the signal ratio; the % refers to the signal ratio); conditions: NF-kB-bla ME-180 cells, beta-lactamase FRET ratio, 16 h; stronger effect = higher value
Method in brief: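 Incubation lasted 16 hr at 37C in 5% CO2 after 23 nL compound addition to ME-180 NF-kB-bla cells. Activation appears as beta-lactamase-mediated FRET loss.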

[10] = molecular target: Tumor necrosis factor (Homo sapiens) (UniProt P01375); test: qHTS assay to identify small molecules that stimulate Tumor Necrosis Factor-alpha (TNF-alpha) secretion (AID 651757; active means well fitted curve in the direction sought with a large enough effect in the signal ratio; the % refers to the signal ratio); conditions: Human cells, HTRF 665/615 ratio; series mostly up to 92.2 µM
Method in brief: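 THP-1 cells were exposed to compounds for 17 hrs at 37 C, after which secreted TNF-alpha was measured by homogeneous HTRF (TR-FRET) using cryptate- and XL665-labeled anti-TNF-alpha antibodies, read after 3 hr at room temperature.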

[11] = molecular target: Nuclear receptor ROR-gamma (Homo sapiens) (UniProt P51449); test: qHTS assay for small molecule antagonists of the retinoid-related orphan receptor gamma (ROR-gamma) signaling pathway (AID 651802); conditions: ROR-gamma antagonist cell reporter assay; series mostly up to 92.2 µM; further: nearly all actives have a fitted effect of over 60% in size; further: potency means the concentration at half of the fitted maximal effect
Method in brief: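 CHO cells carrying TET-inducible ROR-gamma and an ROR response element–luciferase reporter were exposed to compound, then induced with doxycycline. After 16hr at 37C, luminescence was read; lower signal indicates antagonism.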

[12] = qHTS assay for small molecule antagonists of the retinoid-related orphan receptor gamma (ROR-gamma) signaling pathway - cell viability counter screen (AID 720652; active means well fitted curve in the direction sought with a large enough effect in the repeat runs; an effect the other way counts as inactive or inconclusive;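 further: compound exposure lasted 16 hr before ATP read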); conditions: RORgamma reporter cell line viability counter screen; series mostly up to 92.2 µM
Method in brief: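 Counter screen in CHO cells carrying TET-inducible ROR-gamma and an ROR response element-luciferase reporter; cells plated 5 hr, compound pinned, doxycycline added, then 16 hr at 37 C. Viability read as intracellular ATP by CellTiter-Glo luminescence.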

[13] = qHTS assay for small molecule activators of the human pregnane X receptor (PXR) signaling pathway (AID 720659; call rule not given here); conditions: DPX-2 HepG2 CYP3A4-luciferase, 24 h; series mostly up to 92.3 µM
[14] = qHTS assay for small molecule agonists of the antioxidant response element (ARE) signaling pathway (AID 651741; active means well fitted activation curve with a large enough effect in the signal ratio; the % refers to the signal ratio; further: potency means the concentration at half of the fitted maximal effect); conditions: HepG2 ARE-bla reporter, beta-lactamase FRET ratio, 16 h; series mostly up to 96 µM
Method in brief: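 HepG2 ARE-bla cells plated at 2,000 cells/well and incubated 5 h at 37 C/5% CO2 received 23 nL compound in DMSO. After 16 h at 37 C, LiveBLAzer B/G FRET substrate was applied for 2 h at room temperature and fluorescence read.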

[15] = molecular target: Cytochrome P450 3A4 (Homo sapiens) (UniProt P08684); test: qHTS Assay for Inhibitors and Substrates of Cytochrome P450 3A4 (AID 884); conditions: recombinant CYP3A4, Luciferin-PPXE luminescence; series mostly up to 57.1 µM; further: nearly all actives have a fitted effect of over 50% in size; further: potency means the concentration at half of the fitted maximal effect
Method in brief: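 20 nM human CYP3A4 with 25 uM Luciferin-PPXE (at KM) in 200 mM KPO4, preincubated 10 min with compound; NADPH regeneration started a 60 min RT reaction. Luciferin detected by luminescence, normalized to 57 uM ketoconazole as full inhibition.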

[16] = molecular target: Peroxisome proliferator-activated receptor delta (Homo sapiens) (UniProt Q03181); test: qHTS assay for small molecule antagonists of peroxisome proliferator-activated receptor delta signaling (AID 588535; active means well fitted inhibition curve with a large enough effect in the signal ratio, with a control signal flat, not every such curve was filed as active; the % refers to the signal ratio); conditions: HEK293T PPARd-UAS-bla, beta-lactamase FRET ratio, 18 h; series mostly up to 76.7 µM
Method in brief: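 Cells were seeded at 4000 per well in assay medium containing 2% charcoal/dextran FBS and held 5 hrs at 37 C. Compounds were then added for 18 hrs. CCF4 substrate was applied for 2 hrs at room temperature before fluorescence reading.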

[17] = molecular target: Peroxisome proliferator-activated receptor gamma (Homo sapiens) (UniProt P37231); test: qHTS assay for small molecule agonists of peroxisome proliferator-activated receptor gamma signaling (AID 588536; active means well fitted curve in the direction sought with a large enough effect in the signal ratio, with a control signal flat, not every such curve was filed as active; the % refers to the signal ratio); conditions: HEK293 PPARg-UAS-bla, beta-lactamase ratio, 16 h, percent of rosiglitazone response, DMSO as zero; series mostly up to 76.7 µM
Method in brief: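 PPAR-gamma-UAS-bla HEK293 cells in medium with 1% charcoal/dextran-treated FBS were exposed to compounds for 16 h at 37 C. Beta-lactamase activity was read with CCF4 substrate (405 nm excitation, 460/530 nm emission).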

[18] = molecular target: Estrogen receptor (Homo sapiens) (UniProt P03372); test: qHTS assay for small molecule antagonists of estrogen receptor alpha signaling (AID 588513; active means well fitted curve in the direction sought with a large enough effect in the signal ratio, with a control signal flat, not every such curve was filed as active; the % refers to the signal ratio); conditions: ER-alpha-UAS-bla HEK293, beta-lactamase ratio, antagonist mode; series mostly up to 76.9 µM
Method in brief: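 Antagonist-mode qHTS in ER-alpha-UAS-bla HEK 293 cells: compound titration, 0.5nM estradiol for 18 h, CCF4 fluorescence, Hill-derived IC50.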

[19] = MultiTox-Fluor Cytotoxicity Assay - LYMP1-003 - Dead Cells (AID 961); conditions: LYMP1-003 lymphoblastoid cells, dead-cell protease fluorescence; series mostly up to 92.2 µM; further: nearly all actives have a fitted effect of over 70% in size
Method in brief: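 Human lymphoblastoid LYMP1-003 cells (2500/well) were treated with compounds for 16 hr at 37 C in complete medium. Dead-cell protease release was read by bis-AAF-R110 fluorescence (Ex/Em 485/520). AC50 came from Hill fits, normalized to DMSO and 15 uM tetraoctylammonium bromide.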

[20] = molecular target: Estrogen receptor (Homo sapiens) (UniProt P03372); test: qHTS assay for small molecule agonists of estrogen receptor alpha signaling (AID 588514; calls by dose curve; further: nearly all actives have a fitted effect of over 70% in size); conditions: ER-alpha-UAS-bla HEK293, beta-lactamase ratio, 18 h; series mostly up to 76.8 µM
Method in brief: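 ER-alpha-UAS-bla GripTite HEK 293 cells in medium with 2% charcoal/dextran-treated FBS were treated with compound titrations at 37 C for 18 hrs; beta-lactamase reporter read by CCF4 fluorescence after 2 hrs at RT.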

Sequence of Vitamin D3 receptor (Homo sapiens) (P11473 whole entry, looked up): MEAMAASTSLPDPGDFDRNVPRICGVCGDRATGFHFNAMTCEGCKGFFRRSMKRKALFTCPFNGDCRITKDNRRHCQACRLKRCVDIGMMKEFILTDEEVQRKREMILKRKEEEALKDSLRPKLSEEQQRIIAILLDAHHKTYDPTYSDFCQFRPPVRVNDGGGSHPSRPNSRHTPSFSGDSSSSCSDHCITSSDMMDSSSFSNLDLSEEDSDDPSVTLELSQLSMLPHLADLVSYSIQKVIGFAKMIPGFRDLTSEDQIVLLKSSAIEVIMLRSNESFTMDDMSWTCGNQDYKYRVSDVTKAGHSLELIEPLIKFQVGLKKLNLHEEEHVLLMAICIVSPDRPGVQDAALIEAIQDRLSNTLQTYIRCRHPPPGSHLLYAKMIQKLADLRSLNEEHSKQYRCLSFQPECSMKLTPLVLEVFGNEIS
Sequence of Voltage-gated inwardly rectifying potassium channel KCNH2 (Homo sapiens) (Q12809 whole entry, looked up): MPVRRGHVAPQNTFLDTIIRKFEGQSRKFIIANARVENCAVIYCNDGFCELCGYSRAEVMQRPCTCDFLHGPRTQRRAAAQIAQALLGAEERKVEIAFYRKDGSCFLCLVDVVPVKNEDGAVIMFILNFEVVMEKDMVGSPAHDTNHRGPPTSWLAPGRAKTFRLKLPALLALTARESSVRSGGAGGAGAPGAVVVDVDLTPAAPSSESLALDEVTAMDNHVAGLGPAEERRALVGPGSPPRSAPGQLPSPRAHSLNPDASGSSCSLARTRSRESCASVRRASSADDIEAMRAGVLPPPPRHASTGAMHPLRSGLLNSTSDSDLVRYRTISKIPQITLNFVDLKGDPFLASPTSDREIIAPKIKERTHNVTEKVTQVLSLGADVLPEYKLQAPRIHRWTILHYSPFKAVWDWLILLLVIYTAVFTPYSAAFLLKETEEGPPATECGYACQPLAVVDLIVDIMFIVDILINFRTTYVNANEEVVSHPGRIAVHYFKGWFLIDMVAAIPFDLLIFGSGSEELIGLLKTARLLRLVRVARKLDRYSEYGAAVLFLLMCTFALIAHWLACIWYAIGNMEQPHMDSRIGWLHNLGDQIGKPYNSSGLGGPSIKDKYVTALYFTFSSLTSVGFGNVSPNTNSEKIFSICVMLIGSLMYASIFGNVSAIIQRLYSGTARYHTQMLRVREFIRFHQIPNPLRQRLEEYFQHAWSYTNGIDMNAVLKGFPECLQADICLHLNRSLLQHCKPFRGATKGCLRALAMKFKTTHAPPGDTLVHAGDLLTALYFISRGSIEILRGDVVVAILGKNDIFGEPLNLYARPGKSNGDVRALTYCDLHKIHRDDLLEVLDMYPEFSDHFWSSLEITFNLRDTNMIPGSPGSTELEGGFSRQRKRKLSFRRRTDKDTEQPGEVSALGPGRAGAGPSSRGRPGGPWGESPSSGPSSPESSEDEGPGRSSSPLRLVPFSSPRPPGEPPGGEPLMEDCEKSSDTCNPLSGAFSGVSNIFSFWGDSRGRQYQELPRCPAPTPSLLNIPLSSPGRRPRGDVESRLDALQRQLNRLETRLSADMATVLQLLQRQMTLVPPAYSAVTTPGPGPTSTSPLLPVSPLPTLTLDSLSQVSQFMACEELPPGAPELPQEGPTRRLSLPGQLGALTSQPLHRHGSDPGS
Sequence of Nuclear receptor ROR-gamma (Homo sapiens) (P51449 whole entry, looked up): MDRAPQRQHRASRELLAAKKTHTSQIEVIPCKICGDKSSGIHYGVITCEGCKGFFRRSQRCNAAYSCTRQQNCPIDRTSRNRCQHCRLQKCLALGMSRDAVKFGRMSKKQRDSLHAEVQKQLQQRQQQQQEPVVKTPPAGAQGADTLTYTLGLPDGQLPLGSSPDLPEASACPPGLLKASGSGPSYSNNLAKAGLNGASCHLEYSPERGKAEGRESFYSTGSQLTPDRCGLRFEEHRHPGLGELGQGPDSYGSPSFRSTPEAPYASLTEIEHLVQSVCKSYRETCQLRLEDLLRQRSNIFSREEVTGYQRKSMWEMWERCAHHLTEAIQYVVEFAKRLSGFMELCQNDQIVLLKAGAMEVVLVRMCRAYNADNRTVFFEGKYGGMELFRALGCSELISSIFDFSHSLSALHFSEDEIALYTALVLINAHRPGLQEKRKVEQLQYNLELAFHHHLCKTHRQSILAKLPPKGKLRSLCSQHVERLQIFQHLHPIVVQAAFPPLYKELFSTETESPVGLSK
Sequence of Cytochrome P450 3A4 (Homo sapiens) (P08684 whole entry, looked up): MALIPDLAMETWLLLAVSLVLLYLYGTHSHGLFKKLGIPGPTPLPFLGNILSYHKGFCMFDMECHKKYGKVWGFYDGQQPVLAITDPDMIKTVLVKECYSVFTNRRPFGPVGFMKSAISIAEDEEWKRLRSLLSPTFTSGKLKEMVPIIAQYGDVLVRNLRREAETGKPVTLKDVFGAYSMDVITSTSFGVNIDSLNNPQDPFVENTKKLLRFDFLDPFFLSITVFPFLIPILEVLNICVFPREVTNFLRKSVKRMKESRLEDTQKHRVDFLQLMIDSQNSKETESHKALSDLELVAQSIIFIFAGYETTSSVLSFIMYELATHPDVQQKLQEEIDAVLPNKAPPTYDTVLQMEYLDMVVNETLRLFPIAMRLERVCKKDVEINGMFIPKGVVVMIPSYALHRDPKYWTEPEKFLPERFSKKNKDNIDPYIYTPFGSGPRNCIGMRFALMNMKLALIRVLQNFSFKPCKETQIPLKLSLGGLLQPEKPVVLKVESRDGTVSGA
Sequence of Tumor necrosis factor (Homo sapiens) (P01375 whole entry, looked up): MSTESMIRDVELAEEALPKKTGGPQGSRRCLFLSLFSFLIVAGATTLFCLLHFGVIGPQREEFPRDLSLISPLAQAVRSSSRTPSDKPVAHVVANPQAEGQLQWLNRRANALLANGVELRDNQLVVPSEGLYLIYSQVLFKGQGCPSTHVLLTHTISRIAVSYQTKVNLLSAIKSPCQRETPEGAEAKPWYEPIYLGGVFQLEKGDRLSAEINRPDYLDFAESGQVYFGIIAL
Sequence of Peroxisome proliferator-activated receptor delta (Homo sapiens) (Q03181 whole entry, looked up): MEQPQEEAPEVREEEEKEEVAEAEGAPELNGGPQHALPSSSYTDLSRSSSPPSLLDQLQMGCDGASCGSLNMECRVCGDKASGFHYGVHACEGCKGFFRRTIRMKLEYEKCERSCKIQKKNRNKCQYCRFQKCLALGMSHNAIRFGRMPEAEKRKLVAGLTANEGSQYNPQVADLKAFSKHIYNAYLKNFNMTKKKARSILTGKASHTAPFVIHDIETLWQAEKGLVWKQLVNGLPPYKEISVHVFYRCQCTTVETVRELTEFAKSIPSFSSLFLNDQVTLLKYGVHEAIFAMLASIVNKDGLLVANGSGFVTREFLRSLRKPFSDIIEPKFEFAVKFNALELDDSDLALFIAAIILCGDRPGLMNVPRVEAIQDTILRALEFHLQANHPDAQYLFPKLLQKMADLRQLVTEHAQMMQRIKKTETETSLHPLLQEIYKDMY
Sequence of Estrogen receptor (Homo sapiens) (P03372 whole entry, looked up): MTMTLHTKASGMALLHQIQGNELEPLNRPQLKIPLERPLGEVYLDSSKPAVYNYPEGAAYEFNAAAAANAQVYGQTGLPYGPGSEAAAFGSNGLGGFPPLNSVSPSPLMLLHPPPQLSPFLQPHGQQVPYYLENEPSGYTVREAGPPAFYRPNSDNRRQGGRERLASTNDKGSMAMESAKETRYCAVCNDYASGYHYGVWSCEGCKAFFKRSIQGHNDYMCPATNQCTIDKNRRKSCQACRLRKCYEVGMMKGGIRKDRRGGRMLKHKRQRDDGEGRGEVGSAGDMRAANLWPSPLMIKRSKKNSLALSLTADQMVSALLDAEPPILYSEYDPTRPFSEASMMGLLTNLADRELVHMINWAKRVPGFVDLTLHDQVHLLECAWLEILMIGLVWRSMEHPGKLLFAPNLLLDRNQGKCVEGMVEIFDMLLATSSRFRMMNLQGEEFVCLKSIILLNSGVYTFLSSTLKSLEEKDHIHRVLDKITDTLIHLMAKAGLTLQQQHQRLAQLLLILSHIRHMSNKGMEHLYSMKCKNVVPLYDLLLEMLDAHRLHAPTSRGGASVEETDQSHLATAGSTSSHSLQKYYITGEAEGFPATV
Sequence of Glucocorticoid receptor (Homo sapiens) (P04150 whole entry, looked up): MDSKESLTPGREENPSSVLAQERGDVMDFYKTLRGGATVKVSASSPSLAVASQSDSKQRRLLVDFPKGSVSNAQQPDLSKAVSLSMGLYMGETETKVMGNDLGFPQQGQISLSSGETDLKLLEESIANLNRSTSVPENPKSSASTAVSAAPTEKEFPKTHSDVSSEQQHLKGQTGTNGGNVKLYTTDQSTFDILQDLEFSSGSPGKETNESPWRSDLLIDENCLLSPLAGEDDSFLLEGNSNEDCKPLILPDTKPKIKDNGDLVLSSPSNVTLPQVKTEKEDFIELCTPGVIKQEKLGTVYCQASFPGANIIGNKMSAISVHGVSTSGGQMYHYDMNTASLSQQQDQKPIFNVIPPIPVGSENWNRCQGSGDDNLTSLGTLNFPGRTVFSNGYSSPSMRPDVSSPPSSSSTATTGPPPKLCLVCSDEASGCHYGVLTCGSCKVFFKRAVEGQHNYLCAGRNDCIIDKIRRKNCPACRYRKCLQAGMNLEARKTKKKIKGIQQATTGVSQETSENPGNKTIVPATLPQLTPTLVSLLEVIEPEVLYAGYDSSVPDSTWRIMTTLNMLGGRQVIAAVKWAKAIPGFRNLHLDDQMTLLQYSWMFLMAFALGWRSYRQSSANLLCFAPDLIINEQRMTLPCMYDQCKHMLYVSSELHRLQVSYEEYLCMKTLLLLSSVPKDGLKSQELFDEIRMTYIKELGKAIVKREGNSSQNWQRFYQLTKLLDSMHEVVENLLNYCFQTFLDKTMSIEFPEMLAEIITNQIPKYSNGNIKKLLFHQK

Compound	Potency [1]	outcome [2]	Potency [3]	Potency [4]	activation [5]	Potency [6]	Potency [7]	Potency [8]	activation [9]	Potency [10]	Potency [11]	Potency [12]	outcome [13]	Potency [14]	Potency [15]	outcome [16]	outcome [17]	outcome [18]	Potency [19]	Potency [20]
CCCCCCCCOc1ccc(C(=O)O)cc1	inactive	inactive	inactive	inactive	-4.25% (inactive)	inactive	inactive	inactive	-0.0346% (inactive)	inactive	inactive	inactive	inactive							
O=C(OCC1CO1)C1CCCCC1C(=O)OCC1CO1 (stereo not given)	inactive			inactive	2.8% (inactive)	inactive		inactive		inactive	inactive	inactive	inactive	42.2 µM (active)						
c1ccc(SCCSc2ccccc2)cc1	inactive	inactive	inactive				inactive		-4.5% (inactive)	inactive	inactive	inactive			inactive	inactive	inactive			
CN(C)c1ccc(C(=N)c2ccc(N(C)C)cc2)cc1				inactive	2.53% (inactive)	inactive	inactive	15.8 µM (active)	3.33% (inactive)		5.31 µM (active)							inactive		
Nc1ccc(N)c(Cl)c1	inactive						inactive	inactive			inactive	inactive	inactive	23.7 µM (active)	10 µM (active)	inactive			inactive	inactive
Brc1cc(Br)c(Oc2cc(Br)c(Br)cc2Br)cc1Br	inactive		inactive	inactive					3.12% (inactive)	inactive		inactive	inactive		inactive			inactive	inactive	
C=CC(=O)OCCCCCCOC(=O)C=C	inactive		39.8 µM (active)		-0.42% (inactive) and -1.5% (inactive)	39.8 µM (active) and inactive	inactive	inactive		inactive			inactive	29.8 µM (active)		inactive	inactive	inactive		
